# Test results published in the supplement of paper PMC6607015.
# Counter-ions that a name gives are not always drawn.
# Assays:
# Conditions in all cases: compound concentration in added solution (µM; 5 µl added to 20 µl cells): 10; 18 h
# A431 [1] = experiment: LBPA endosome anti-LBPA integrated intensity (sum per cell), Z-score; higher = more LBPA staining
# Outline: (§1)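 After 18 h on 5 µl of 10 µM compound solution in duplicate 384-well imaging plates, HeLa MZ or A431 cells, seeded at 3,500 per well in 20 µl, were fixed with 4% PFA. They were then labelled with 6C4 anti-LBPA antibody, filipin, propidium iodide and CellTracker green, and four 20× fields were recorded per well. Integrated LBPA or filipin intensity per cell, whole-cell or within LBPA endosomes, came from MetaXpress segmentation and was normalised to Z-scores in AcuityXpress.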
# HeLa MZ [2] = experiment: as above
# Outline: as §1
# A431 [3] = experiment: whole-cell filipin (free cholesterol) integrated intensity, Z-score; higher = more cholesterol staining
# Outline: as §1
# HeLa MZ [4] = experiment: as above
# Outline: as §1
# A431 [5] = experiment: filipin (cholesterol) integrated intensity within LBPA endosomes, Z-score; higher = more cholesterol in LBPA endosomes
# Outline: as §1
# HeLa MZ [6] = experiment: as above
# Outline: as §1
Compound,LBPA endosome anti-LBPA integrated intensity (z-score) (A431 [1]),LBPA endosome anti-LBPA integrated intensity (z-score) (HeLa MZ [2]),whole-cell filipin (z-score) (A431 [3]),whole-cell filipin (z-score) (HeLa MZ [4]),filipin (z-score) (A431 [5]),filipin (z-score) (HeLa MZ [6])
COC(=O)CCc1ccc(OCC(O)CNC(C)C)cc1 (stereo not drawn) [Esmolol hydrochloride],-0.258,-0.524,-0.179,0.319,-0.36,-0.273
Nc1cc(-c2ccncc2)c[nH]c1=O [Amrinone],-0.468,-0.737,-0.578,-0.805,-0.461,-0.541
Nc1ccc(S(=O)(=O)Nc2ncccn2)cc1 [Sulfadiazine],-0.494,-0.985,-0.718,-0.987,-0.481,-0.62
N=C(NCCCCCCNC(=N)NC(=N)Nc1ccc(Cl)cc1)NC(=N)Nc1ccc(Cl)cc1 [Chlorhexidine],-0.526,-0.794,-1.08,-1.91,-0.271,-0.107
"CC(C)NCC(O)c1cc(O)cc(O)c1 (stereo not drawn) [Metaproterenol sulfate, orciprenaline sulfate]",-0.366,-0.417,-0.271,-0.375,-0.531,-0.465
CC(=O)O[C@]1(C(C)=O)CC[C@H]2[C@@H]3C=C(Cl)C4=CC(=O)[C@@H]5C[C@@H]5[C@]4(C)[C@H]3CC[C@@]21C [Cyproterone acetate],-0.264,0.704,0.568,0.591,0.113,0.108
CCCN(CCC)S(=O)(=O)c1ccc(C(=O)O)cc1 [Probenecid],-0.546,-0.569,-0.756,-0.679,-0.526,-0.61
NCCc1cc[nH]n1 [Betazole hydrochloride],-0.528,0.0261,-0.472,-0.657,-0.476,-0.51
CCN(CC)CCOC(=O)C(c1ccccc1)c1ccccc1 [Adiphenine hydrochloride],-0.67,-1.15,-1.14,-0.931,-0.574,-0.637
C#C[C@]1(O)CC[C@H]2[C@@H]3CCC4=CC(=O)CC[C@@H]4[C@H]3CC[C@@]21C [Norethindrone],-0.462,-0.0403,-0.665,-0.306,-0.425,-0.487
Cc1c(Cl)cccc1Nc1ccccc1C(=O)O [Tolfenamic acid],-0.417,-0.76,-0.809,-0.604,-0.464,-0.636
CN(C)[C@@H]1C(O)=C(C(=O)NCNCCCC[C@H](N)C(=O)O)C(=O)[C@@]2(O)C(O)=C3C(=O)c4c(O)cccc4[C@@](C)(O)[C@H]3C[C@@H]12 [Lymecycline],-0.193,0.509,0.136,0.267,-0.319,-0.559
CC[C@]12CCCN3CCc4c(n(c5ccccc45)[C@@](O)(C(=O)OC)C1)[C@@H]32 [Vincamine],-0.234,0.384,-0.552,-1.23,-0.453,-0.216
CC[C@H]1OC(=O)[C@H](C)[C@@H](O[C@H]2C[C@@](C)(OC)[C@@H](O)[C@H](C)O2)[C@H](C)[C@@H](O[C@@H]2O[C@H](C)C[C@H](N(C)C)[C@H]2O)[C@](C)(O)C[C@@H](C)C(=O)[C@H](C)[C@@H](O)[C@]1(C)O [Erythromycin],0.476,-0.196,0.409,-0.0449,0.977,0.203
C#C[C@]1(O)CC[C@H]2[C@@H]3CCC4=CCCC[C@@H]4[C@H]3CC[C@@]21C [Lynestrenol],-0.602,-1.13,-1.14,-0.677,-0.563,-0.697
CCN1CCN(C(=O)N[C@@H](C(=O)N[C@@H]2C(=O)N3C(C(=O)O)=C(CSc4nnnn4C)CS[C@H]23)c2ccc(O)cc2)C(=O)C1=O [Cefoperazone dihydrate],-0.512,-0.941,-0.712,-0.226,-0.522,-0.518
CC(C)OC(=O)C(C)(C)Oc1ccc(C(=O)c2ccc(Cl)cc2)cc1 [Fenofibrate],-0.471,-0.341,-0.324,-0.246,-0.435,-0.631
COc1cc(N)c(Cl)cc1C(=O)NC1CCN(CCCOc2ccc(F)cc2)CC1OC (stereo not drawn) [Cisapride],0.467,0.977,-0.114,0.308,0.0889,0.672
CC(N/C(=N\C#N)Nc1ccncc1)C(C)(C)C (stereo not drawn) [Pinacidil],-0.477,-0.897,-0.717,-0.503,-0.45,-0.559
NNC(=O)c1ccncc1 [Isoniazid],-0.56,-1.34,-0.938,-1.09,-0.477,-0.667
Nc1cc(C(Cl)=C(Cl)Cl)c(S(N)(=O)=O)cc1S(N)(=O)=O [Clorsulon],-0.372,0.212,-0.73,-0.454,-0.454,-0.586
C[N+]1(C)CCC(=C(c2ccccc2)c2ccccc2)CC1 [Diphemanil methylsulfate],-0.603,-1.21,-0.868,-0.964,-0.428,-0.688
O=C(O)CCC(=O)Nc1ccc(S(=O)(=O)Nc2nccs2)cc1 [Succinylsulfathiazole],-0.428,-0.709,-0.288,-0.818,-0.463,-0.508
Cc1cn[nH]c1 [Fomepizole],-0.605,-0.603,-0.686,-0.874,-0.557,-0.633

Compound,LBPA endosome anti-LBPA integrated intensity (z-score) (A431 [1]),LBPA endosome anti-LBPA integrated intensity (z-score) (HeLa MZ [2]),whole-cell filipin (z-score) (A431 [3]),whole-cell filipin (z-score) (HeLa MZ [4]),filipin (z-score) (A431 [5]),filipin (z-score) (HeLa MZ [6])
CS(=O)(=O)Nc1ccc([N+](=O)[O-])cc1Oc1ccccc1 [Nimesulide],-0.535,-0.741,-0.718,-0.259,-0.551,-0.716
CNNCc1ccc(C(=O)NC(C)C)cc1 [Procarbazine hydrochloride],-0.593,-1.08,-0.286,-0.325,-0.487,-0.664
C[C@H]1c2cccc(O)c2C(=O)C2=C(O)[C@]3(O)C(=O)C(C(N)=O)=C(O)[C@@H](N(C)C)[C@@H]3[C@@H](O)[C@@H]21 [Doxycycline hydrochloride],-0.633,-1.71,-0.0102,-0.552,-0.531,-0.743
Cn1c(=O)c2nc[nH]c2n(C)c1=O [Theophylline monohydrate],-0.668,-1.36,-0.516,-0.207,-0.57,-0.492
"Cc1c(O)c(=O)n(-c2ccccc2)n1C [Antipyrine, 4-hydroxy]",-0.407,-0.193,-0.48,0.114,-0.485,-0.43
O=c1oc2ccccc2c(O)c1Cc1c(O)c2ccccc2oc1=O [Dicumarol],-0.455,-0.834,-0.37,-0.48,-0.64,-0.672
C#CCN(C)CCCOc1ccc(Cl)cc1Cl [Clorgyline hydrochloride],-0.292,0.155,-1.09,-0.252,-0.435,-0.359
NC(N)=Nc1nc(CSCC/C(N)=N/S(N)(=O)=O)cs1 [Famotidine],-0.5,-0.604,-0.838,-0.898,-0.447,-0.623
Cc1cc(N)c2ccccc2[n+]1CCCCCCCCCC[n+]1c(C)cc(N)c2ccccc21 [Dequalinium dichloride],-0.351,0.0986,-0.943,1.23,-0.599,-0.485
COc1cc(N)c(Cl)cc1C(=O)NC1CCN(Cc2ccccc2)CC1 [Clebopride maleate],0.365,2.01,-0.171,0.217,0.0875,0.539
C[C@H](CCC(=O)O)[C@H]1CC[C@H]2[C@@H]3C(=O)C[C@@H]4CC(=O)CC[C@]4(C)[C@H]3CC(=O)[C@]12C [Dehydrocholic acid],-0.567,-0.186,-0.785,-0.553,-0.549,-0.532
CN(C)CCOC(c1ccc(Cl)cc1)c1ccccn1 (stereo not drawn) [Carbinoxamine maleate salt],-0.697,-0.856,-0.5,-0.502,-0.442,-0.169
Cc1nc2ccccn2c(=O)c1CCN1CCC(C(=O)c2ccc(F)cc2)CC1 [Pirenperone],1.82,2.56,1.36,1.21,1.54,2.01
CC/C(=C(/CC)c1ccc(O)cc1)c1ccc(O)cc1 [Diethylstilbestrol],-0.432,-0.702,-0.0535,-0.813,-0.37,-0.493
NS(=O)(=O)c1cc(C2(O)NC(=O)c3ccccc32)ccc1Cl (stereo not drawn) [Chlorthalidone],-0.286,-0.349,-0.587,-0.924,-0.516,-0.608
Cn1c(=O)c2[nH]cnc2n(C)c1=O [Aminophylline],-0.25,0.505,-0.204,0.324,-0.281,-0.178
COc1cc(C(=O)NS(=O)(=O)c2ccccc2C)ccc1Cc1cn(C)c2ccc(NC(=O)OC3CCCC3)cc12 [Zafirlukast],-0.518,-0.847,-0.458,-0.494,-0.486,-0.569
Cn1cnc([N+](=O)[O-])c1Sc1ncnc2[nH]cnc12 [Azathioprine],-0.583,-0.922,-0.805,-1.15,-0.521,-0.677
C[C@]12CCC(=O)C=C1CC[C@@H]1[C@@H]2C(=O)C[C@@]2(C)[C@H]1CC[C@]2(O)C(=O)CO [Cortisone],-0.412,0.126,-0.734,-0.61,-0.464,-0.486
Cc1ccc(/C(=C\CN2CCCC2)c2ccccn2)cc1 [Triprolidine hydrochloride],-0.168,0.494,-0.873,-0.689,-0.378,-0.0781
CCOc1ccc(NC(C)=O)cc1 [Phenacetin],-0.594,-0.322,-0.814,-0.392,-0.555,-0.582
OCCN1CCN(CC/C=C2/c3ccccc3Sc3ccc(Cl)cc32)CC1 [Zuclopenthixol hydrochloride],3.18,1.68,0.421,0.439,2.79,2.86
C=C1C[C@H]2[C@@H]3C=C(C)C4=CC(=O)CC[C@]4(C)[C@H]3CC[C@]2(C)[C@@]1(OC(C)=O)C(C)=O [Melengestrol acetate],1.2,1.67,2.08,1.46,1.58,1.05
N=C(N)NCc1cccc(I)c1 [Iobenguane sulfate],-0.605,-1.1,-0.881,-0.23,-0.54,-0.449
